# Screening results as filed in PubChem.
# Only some compounds are listed: those with a hit (about 3.8% of all), similar ones and a draw of the others.
# tim23-1 inh = inhibits growth of tim23-1 mutant yeast | S. cerevisiae tim23-1 growth, BacTiter-Glo luminescence, 24 h | inhibition, % at 20 µM | 1.3% of 330,000 active | AID 463212;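 active = growth inhibition of the mutant yeast at or above 50%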;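 note: temperature-sensitive mutant grown at 25 °C; plate controls were DMSO-treated mutant yeast for no effect and medium wells lacking yeast for full effect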
# TIM10 inh = growth inhibitors of TIM10 yeast strain; S. cerevisiae TIM10 strain growth, BacTiter-Glo luminescence, 24 h; 1.4% of 330,000 active; inhibition, % at 10 µM;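 active = inhibition of 40% or more at the single tested concentration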;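 note: wild-type TIM10 isogenic control strain grown at permissive 25 °C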
# tim10-1 inh = growth inhibitors of tim10-1 mutant yeast; inhibition, % at 20 µM; 2.2% of 330,000 active; S. cerevisiae tim10-1 ts strain growth, BacTiter-Glo, 24 h;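 active = inhibition of at least 40%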;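 note: mutant grown at 25 °C; 0% = DMSO wells with yeast and 100% = wells holding no yeast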
# Beta2AR agonist = agonists of human beta-2 adrenergic receptor inducing internalization | P07550 | Am2.2-beta2AR cells, FAP receptor internalization, flow cytometry | response, % (test concentration not listed) | 0.43% of 340,000 active | AID 504454;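 active = response above a set limit, near 3 SD of response in nonfluorescent compounds, cut at about 42% in these data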
# Target sequence (P07550 whole entry, looked up): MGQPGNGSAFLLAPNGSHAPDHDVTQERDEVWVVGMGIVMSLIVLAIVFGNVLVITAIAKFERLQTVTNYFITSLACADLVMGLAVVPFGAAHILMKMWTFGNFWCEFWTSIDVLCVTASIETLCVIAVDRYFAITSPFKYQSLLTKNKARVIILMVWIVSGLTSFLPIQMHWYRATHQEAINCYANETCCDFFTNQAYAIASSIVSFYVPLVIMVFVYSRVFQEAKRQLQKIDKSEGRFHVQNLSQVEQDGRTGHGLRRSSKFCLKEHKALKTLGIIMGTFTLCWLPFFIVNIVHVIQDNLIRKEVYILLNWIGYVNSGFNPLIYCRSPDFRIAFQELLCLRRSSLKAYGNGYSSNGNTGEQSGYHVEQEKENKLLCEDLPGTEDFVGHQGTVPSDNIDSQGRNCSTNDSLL
# PfHsp90 set2 = inhibits growth of yeast expressing Plasmodium falciparum Hsp90 | S. cerevisiae expressing PfHsp90, BacTiter-Glo ATP, 48 h; yeast lacking PDR1 and PDR3 efflux regulators | inhibition, % at 9.4 µM | 0.32% of 310,000 active;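 active = every replicate shows inhibition above about 80%, whatever the replicate mean, limit read from the data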;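 note: 0% = DMSO neutral controls and 100% = 20 µM radicicol positive controls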
# tim10-1 conf = tim10-1 yeast growth inhibition, confirmed; shares compounds with tim10-1 inh; AID 463213; S. cerevisiae tim10-1 ts strain growth, BacTiter-Glo, 24 h; 56% of 7,400 active; inhibition, % at 20 µM;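 active = inhibition of yeast growth at or above a set limit in either of two repeat tests at 20 µM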;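 note: tim10-1 mutant grown at permissive 25 °C to find synthetic lethal compounds; 0% = DMSO yeast wells and 100% = medium wells without yeast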
# Active calls of the source: *; / = not tested or not shown.
SMILES,tim23-1 inh,TIM10 inh,tim10-1 inh,Beta2AR agonist,PfHsp90 set2,tim10-1 conf
S=C(NCc1ccc(Cl)cc1Cl)NC1CCCCC1,37,-5,42*,-1,-27,17
CCOc1ccccc1NC1=C(Cl)C(=O)N(Cc2ccccc2)C1=O,-3,24,44*,-4,-8,21
COc1ccc(NCc2ccc(OC)c(Cn3ccnc3)c2)c(OC)c1,14,18,2,-10,-18,/
C(=N\N1CCOCC1)/c1cn(-c2ccccc2)nc1-c1ccccc1,50,8,49*,-21,13,40*
O=C(N/N=C/c1ccc([N+](=O)[O-])o1)c1cn(-c2ccccc2)nc1-c1ccccc1,36,30,54*,9,6,28
CC(C)OC(=O)/C(C#N)=C/c1c[nH]c2ccccc12,32,10,42*,0,-11,28
COc1ccc(CCNC(=O)C(C)OC(=O)c2nsc(Cl)c2Cl)cc1OC (stereo not given),25,10,-11,0,11,/
Cc1ccc(CNC(=O)COC(=O)c2cccc(S(=O)(=O)N3CCCCC3)c2)cc1,21,1,14,7,12,/
Cc1cc(C)nc(-n2nc(C)cc2NC(=O)c2cccc(S(=O)(=O)N(C)C)c2)n1,-2,-7,5,/,/,/
Cc1cc(Nc2ccccc2Cl)nc(-c2ccccc2O)n1,32,21,53*,6,-20,41*
COC(=O)c1ccc(NS(=O)(=O)c2ccc(SC)cc2)cc1,31,13,40*,-2,29,21
N#CC(C#N)=c1ccc2c(c1)NC1(CCCCC1)N=2,44,29,46*,6,42,42*
Cc1csc(Nc2nc(N)c(C(=O)Nc3cc(Cl)ccc3F)o2)n1,1,-24,-13,11,3,/
Cc1cccc2c1N(CCCOc1ccc(C(C)(C)C)cc1)C(=O)C2=O,47,27,40*,1,-18,19
CCc1nnc(NC(=O)CSc2nc3cc4c(cc3cc2C)OCCO4)s1,-19,-22,13,7,20,/
Cc1cc(C)c(-c2c(N)cc(Br)cc2Br)c(N)c1,/,/,/,-4,/,/
Cc1onc(-c2ccccc2)c1C(=O)Nc1nnc(-c2ccncc2)s1,31,24,44*,6,/,39*
Cc1ccc(S(=O)(=O)c2cc(C)cc(S(=O)(=O)Nc3ccc(C(=O)O)cc3)c2C)cc1,-8,5,2,6,5,/
O=C1CC(c2ccccc2Cl)CC(O)=C1C=Nc1ccccc1 (stereo not given),49,26,44*,-17,-19,41*
O=c1c(O)c(-c2cc(O)c(O)c(O)c2)oc2cc(O)cc(O)c12,23,-20,-11,-1,-2,/
c1ccc(-c2nc3nc4ccccc4nc3n2Cc2ccco2)cc1,42,20,41*,-12,4,25
C/C(CC(=O)Nc1cccc(Cl)c1Cl)=N\NC(=O)c1ccccc1N,17,25,41*,1,-9,29
NS(=O)(=O)c1ccc(CCNC(c2ccccc2)c2ccccc2)cc1,4,21,13,-6,2,/
CC(C)(C)c1ccc(NC(=O)CNC2CCCc3ccccc32)cc1 (stereo not given),7,22,42*,5,21,16
Cc1cc(C)cc(Nc2ncc3c(n2)CC(c2ccco2)CC3=O)c1 (stereo not given),37,34,45*,2,15,33*
SMILES,tim23-1 inh,TIM10 inh,tim10-1 inh,Beta2AR agonist,PfHsp90 set2,tim10-1 conf
Cc1ccc(-n2nc3c4c(cccc4c2=O)-c2ccccc2-3)cc1,7,19,42*,0,/,23
O=C(Cc1ncc(C(F)(F)F)cc1Cl)N1CCN(c2cccc(Cl)c2)CC1,7,0,43*,2,-3,9
CCCC1(C(=O)OCC)NC(c2ccco2)C2C(=O)N(C)C(=O)C21 (stereo not given),12,1,10,0,-42,/
O=C(NCCCc1ccccc1)c1cc([N+](=O)[O-])ccc1Cl,31,10,41*,-5,-3,16
CO/N=C/c1ccc(N2CCN(C(=O)c3cccc(C(F)(F)F)c3)CC2)c([N+](=O)[O-])c1,28,27,41*,1,-16,26
C(=C\c1ccco1)/c1nc2ccccc2[nH]1,-4,31,14,-4,13,/
CCOC(=O)C1(CCc2ccccc2)CCN(C(=O)CCc2cnn(C)c2)CC1,27,15,42*,2,-19,30*
COc1ccccc1CNC(=O)C(C)n1nc(C)n2c(cc3occc32)c1=O (stereo not given),13,-12,17,2,31,/
N/C(=N\N=C/c1ccc(F)cc1)N/N=C\c1ccc(F)cc1,49,30,44*,16,5,-72
COc1cc(OC)cc(-c2oc(=O)c3cc(OC)c(OC)cc3c2/C=C/c2ccc(F)cc2)c1,7,10,2,-2,/,/
O=C(CCl)Nc1c(C(=O)Nc2ccc3c(c2)OCCO3)oc2ccccc12,48,39,42*,10,-2,21
COc1ccc(OC)c(C2=NS(=O)(=O)N(C)C(C(=O)Nc3ccc(F)cc3F)=C2)c1,26,-4,42*,-6,-39,19
Cc1ccc(C(=O)/C=C/c2ccc(-c3ccccc3[N+](=O)[O-])o2)cc1,31,39,37,5,6,/
CN1C[C@H]2CON(C)[C@H]2C[C@H]1c1cccc(-c2ccccc2)c1,/,/,/,-1,-21,/
COc1ccc(/C=C2\SC(N3CCCCC3)=NC2=O)cc1,46,31,47*,7,-10,44*
Oc1ccc(Br)cc1CNc1ccccn1,27,-31,-7,-2,-14,/
C[C@@H]1CC=C[C@H]2[C@H]1C(=O)N(Cc1ccccc1)[C@H]2c1ccoc1,5,-2,50*,14,/,34*
Cn1ncc(Cl)c1C(=O)Nc1cc(C(F)(F)F)ccc1F,4,-3,47*,-5,/,10
O=C1NC(=O)C2(CCCC2c2ccccc2)N1 (stereo not given),/,/,/,-2,1,/
CCC1=C(c2ccc(OC)cc2)CCC(C(=O)O)C1C (stereo not given),/,/,/,-15,-20,/
O=C1CC(N2CCCCCC2)C(=O)N1c1ccc(F)cc1 (stereo not given),33,39,54*,3,/,45*
C/C(=N/O)c1ccccn1,5,1,7,-3,-1,/
Cc1nnc(NC(=O)c2nc(S(=O)(=O)Cc3ccccc3)ncc2Cl)s1,15,16,15,6,21,/
O=C(Nc1ccncc1)Nc1cccc(C(F)(F)F)c1,7,1,7,-3,19,/
CC(C)c1nnc2n1N=C(c1ccc(Cl)cc1)CS2,36,-1,14,-11,-15,/
